Data taken from PubChem BioAssay (EPA / NIEHS).
Calls of active or inactive are those of the source. How the source made its calls: active means hit-call score of the fitted dose curve at least 0.9, where 1 is the maximum; inactive means score below 0.9.

How the values were obtained:
[1] = read-out: Human Leukocyte Antigen - DR isotype (HLADR), HLA-DRA (gene 3122); assay: BSK_BE3C_HLADR: BioMAP Diversity Plus: BE3C Assay for Human Leukocyte Antigen - DR isotype (HLADR) Biomarker Activity (AID 2283032); settings: primary human bronchial epithelial cells; actives raise or lower the signal
In short: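 Signal came from an ELISA for HLA-DR in human bronchial epithelial primary cells harvested 24 h after treatment; gain- and loss-of-signal fitting used DMSO controls as reference.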

[2] = read-out: Vascular cell adhesion molecule 1 (VCAM1), VCAM1 (gene 7412); assay: BSK_4H_VCAM1: BioMAP Diversity Plus: 4H Assay for Vascular cell adhesion molecule 1 (VCAM1) Biomarker Activity (AID 2283033); settings: primary human endothelial cells (HUVEC); actives raise or lower the signal
In short: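 Endpoint derived from bidirectional fitting against DMSO controls of VCAM-1 ELISA signal in umbilical vein endothelial cells sampled at 24 h following treatment.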

[3] = read-out: Interferon-gamma inducible Protein 10 (IP10), CXCL10 (gene 3627); assay: BSK_BE3C_IP10: BioMAP Diversity Plus: BE3C Assay for Interferon-gamma inducible Protein 10 (IP10) Biomarker Activity (AID 2283034); settings: primary human bronchial epithelial cells; actives raise or lower the signal
In short: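 Using primary human bronchial epithelial cultures, the assay captures IP-10 by ELISA one day (24 h) after exposure. Parallel SRB staining of total protein flags overt cytotoxicity. Fits run bidirectionally relative to DMSO.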

[4] = read-out: Monokine induced gamma interferon (MIG), CXCL9 (gene 4283); assay: BSK_BE3C_MIG: BioMAP Diversity Plus: BE3C Assay for Monokine induced gamma interferon (MIG) Biomarker Activity (AID 2283035); settings: primary human bronchial epithelial cells; actives raise or lower the signal
In short: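 MIG level was determined by ELISA after 24 h chemical treatment of primary human bronchial epithelial cells. Values were fitted bidirectionally with DMSO as the negative control and activity baseline.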

[5] = read-out: Transforming growth factor beta 1 (TGFb1), TGFB1 (gene 7040); assay: BSK_BE3C_TGFb1: BioMAP Diversity Plus: BE3C Assay for Transforming growth factor beta 1 (TGFb1) Biomarker Activity (AID 2283036); settings: primary human bronchial epithelial cells; actives raise or lower the signal
In short: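 In this human primary bronchial epithelial system, an ELISA quantified TGF-b1 one day after dosing. Endpoint changes in either direction were fitted relative to DMSO.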

[6] = read-out: urokinase plasminogen activator (uPA), PLAU (gene 5328); assay: BSK_BE3C_uPA: BioMAP Diversity Plus: BE3C Assay for urokinase plasminogen activator (uPA) Biomarker Activity (AID 2283038); settings: primary human bronchial epithelial cells; actives raise or lower the signal
In short: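 Using confluent primary human lung bronchial epithelial cultures, we dosed chemicals, waited 24 h, then ran a uPA ELISA, fitting bidirectionally against DMSO.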

[7] = read-out: Urokinase-type plasminogen activator receptor (uPAR), PLAUR (gene 5329); assay: BSK_BE3C_uPAR: BioMAP Diversity Plus: BE3C Assay for Urokinase-type plasminogen activator receptor (uPAR) Biomarker Activity (AID 2283039); settings: primary human bronchial epithelial cells; actives raise or lower the signal
In short: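 A uPAR ELISA serves as the readout, taken 24 h after treating primary human bronchial epithelial cells. Responses in either direction are fitted against DMSO, which defines baseline activity.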

[8] = read-out: Interleukin-6 (IL6), IL6 (gene 3569); assay: BSK_CASM3C_IL6: BioMAP Diversity Plus: CASM3C Assay for Interleukin-6 (IL6) Biomarker Activity for (AID 2283040); settings: primary human coronary artery smooth muscle cells; actives raise or lower the signal
[9] = read-out: Tissue plasminogen activator (tPA), PLAT (gene 5327); assay: BSK_BE3C_tPA: BioMAP Diversity Plus: BE3C Assay for Tissue plasminogen activator (tPA) Biomarker Activity (AID 2283041); settings: primary human bronchial epithelial cells; actives raise or lower the signal
In short: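 Bidirectional curve fitting relative to DMSO defined activity, with tPA detected by ELISA in chemically treated human bronchial epithelial primary cells at 24 hours.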

[10] = read-out: Interleukin-8 (IL8), CXCL8 (gene 3576); assay: BSK_CASM3C_IL8: BioMAP Diversity Plus: CASM3C Assay for Interleukin-8 (IL8) Biomarker Activity (AID 2283042); settings: primary human coronary artery smooth muscle cells; actives raise or lower the signal;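 further: IL-8 protein level quantified by ELISA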
[11] = read-out: Human Leukocyte Antigen - DR isotype (HLADR), HLA-DRA (gene 3122); assay: BSK_CASM3C_HLADR: BioMAP Diversity Plus: CASM3C Assay for Human Leukocyte Antigen - DR isotype (HLADR) Biomarker Activity (AID 2283043); settings: primary human coronary artery smooth muscle cells; actives raise or lower the signal;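 further: cell-surface HLA-DR protein level quantified by ELISA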
[12] = read-out: Macrophage colony-stimulating factor (MCSF), CSF1 (gene 1435); assay: BSK_CASM3C_MCSF: BioMAP Diversity Plus: CASM3C Assay for Macrophage colony-stimulating factor (MCSF) Biomarker Activity (AID 2283044); settings: primary human coronary artery smooth muscle cells; actives raise or lower the signal;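 further: M-CSF protein amount quantified by ELISA after 24 h exposure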
[13] = read-out: Low-density lipoprotein receptor (LDLR), LDLR (gene 3949); assay: BSK_CASM3C_LDLR: BioMAP Diversity Plus: CASM3C Assay for Low-density lipoprotein receptor (LDLR) Biomarker Activity (AID 2283045); settings: primary human coronary artery smooth muscle cells; actives raise or lower the signal;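 further: LDLR protein level on the cell surface quantified by ELISA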
[14] = read-out: Monocyte Chemoattractant Protein-1 (MCP1), CCL2 (gene 6347); assay: BSK_CASM3C_MCP1: BioMAP Diversity Plus: CASM3C Assay for Monocyte Chemoattractant Protein-1 (MCP1) Biomarker Activity (AID 2283046); settings: primary human coronary artery smooth muscle cells; actives raise or lower the signal;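 further: MCP-1 level quantified by ELISA 24 h after dosing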
[15] = BSK_CASM3C_Proliferation: Cell Proliferation Assessment in the BioMAP Diversity Plus: CASM3C Assay (AID 2283047); settings: primary human coronary artery smooth muscle cells;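 further: sulforhodamine B total protein stain as relative cell number at 560 nm; sub-confluent cells exposed 48 h before staining; fitted both ways against DMSO so gain or loss of cell number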
[16] = read-out: Monokine induced gamma interferon (MIG), CXCL9 (gene 4283); assay: BSK_CASM3C_MIG: BioMAP Diversity Plus: CASM3C Assay for Monokine induced gamma interferon (MIG) Biomarker Activity (AID 2283048); settings: primary human coronary artery smooth muscle cells; actives raise or lower the signal;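 further: MIG protein level measured by ELISA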
[17] = read-out: serum amyloid A (SAA), SAA1 (gene 6288); assay: BSK_CASM3C_SAA: BioMAP Diversity Plus: CASM3C Assay for serum amyloid A (SAA) Biomarker Activity (AID 2283049); settings: primary human coronary artery smooth muscle cells; actives raise or lower the signal;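 further: SAA protein level quantified by ELISA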
[18] = BSK_CASM3C_SRB: Viability Assessment in the BioMAP Diversity Plus: CASM3C Assay (AID 2283050); settings: primary human coronary artery smooth muscle cells;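 further: cells exposed to compound for 24 h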
[19] = read-out: Thrombomodulin, THBD (gene 7056); assay: BSK_CASM3C_Thrombomodulin: BioMAP Diversity Plus: CASM3C Assay for Thrombomodulin Biomarker Activity (AID 2283051); settings: primary human coronary artery smooth muscle cells; actives raise or lower the signal;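 further: thrombomodulin protein level measured by ELISA 24 h after dosing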

Measured: AC50

CCOC(=O)CC(SP(=S)(OC)OC)C(=O)OCC (configuration not stated)
inactive: all assays above

C=CCC1=C(C)[C@@H](OC(=O)[C@@H]2[C@@H](C=C(C)C)C2(C)C)CC1=O
active: [1] 20 µM | [3] 30.6 µM | [6] 26.7 µM | [13] 20 µM
inactive: all other assays above

CN(C)C(=S)SSC(=S)N(C)C
inactive: [8] | [10] | [11] | [13] | [17] | [18]
active: [1] 8.69 µM | [2] 29.3 µM | [3] 10.7 µM | [4] 11.2 µM | [5] 12.9 µM | [6] 7.75 µM | [7] 9.65 µM | [9] 12 µM | [12] 12 µM | [14] 20 µM | [15] 12.6 µM | [16] 14.6 µM | [19] 9.88 µM
